This note sets out measurements from PubChem BioAssay (EPA / NIEHS).

The target in assay [1] is human Neurokinin, NK2 Receptor, TACR2 (gene 6865) (UniProt P21452). The experiment in a line: NVS_GPCR_hNK2: NovaScreen (NVS) G Protein-Coupled Receptor Assay for human Neurokinin, NK2 Receptor (AID 2283278).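 Note: actives reduce bound radioligand signal relative to DMSO baseline.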 Summed up:
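Filter-based scintillation counting measured radioligand bound to receptor extracted from CHO cells, 4 hours after compound addition. Chemicals screened first at 25 uM in duplicate, with actives retested in concentration series relative to DMSO.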

The target in assay [2] is rat Serotonin, 5-Hydroxytryptamine Receptor 1 (5HT1), Non-Selective Binding, Htr1a (gene 24473) (UniProt P19327). The experiment in a line: NVS_GPCR_r5HT1_NonSelective: NovaScreen (NVS) G Protein-Coupled Receptor Assay for rat Serotonin, 5-Hydroxytryptamine Receptor 1 (5HT1), Non-Selective Binding (AID 2283286). Summed up: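 Binding of a radioligand to rat cortex membranes is read by filtration and scintillation counting after 1 h. Compounds were screened at 25 uM in duplicate. Actives were then titrated to a top of 50 uM. DMSO is the baseline.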
Sequence of rat Serotonin, 5-Hydroxytryptamine Receptor 1 (5HT1), Non-Selective Binding, Htr1a (gene 24473) (P19327 whole entry, looked up): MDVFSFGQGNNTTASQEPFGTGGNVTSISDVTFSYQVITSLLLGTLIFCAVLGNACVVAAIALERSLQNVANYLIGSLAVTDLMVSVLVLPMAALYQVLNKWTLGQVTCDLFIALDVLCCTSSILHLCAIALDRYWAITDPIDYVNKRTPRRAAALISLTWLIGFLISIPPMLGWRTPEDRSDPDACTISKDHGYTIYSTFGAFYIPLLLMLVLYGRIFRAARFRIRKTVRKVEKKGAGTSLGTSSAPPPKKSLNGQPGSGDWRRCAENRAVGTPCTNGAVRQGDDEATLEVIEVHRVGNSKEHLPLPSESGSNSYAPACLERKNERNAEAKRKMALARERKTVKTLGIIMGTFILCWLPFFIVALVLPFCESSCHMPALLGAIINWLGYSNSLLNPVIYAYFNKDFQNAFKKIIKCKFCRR

Assay [3] addresses human Histamine 1 Receptor (H1), HRH1 (gene 3269) (UniProt P35367). The experiment in a line: NVS_GPCR_hH1: NovaScreen (NVS) G Protein-Coupled Receptor Assay for human Histamine 1 Receptor (H1) (AID 2283268). In a few lines: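 Filter-based scintillation detection of radioligand binding to human H1, 1 h incubation; chemicals screened in duplicate at 25 uM, then concentration-response; signal loss relative to DMSO taken as activity.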

Assay [4] has as its target human Thromboxane A2 Receptor (TXA2), TBXA2R (gene 6915) (UniProt P21731). The experiment in a line: NVS_GPCR_hTXA2: NovaScreen (NVS) G Protein-Coupled Receptor Assay for human Thromboxane A2 Receptor (TXA2) (AID 2283282).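 Note: actives reduce bound radioligand signal relative to DMSO baseline.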 Summed up: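 Human platelet-derived receptor preparation incubated with test chemical and radiolabelled ligand for 1 hour, cell-free. Bound label was separated by filtration and counted; displacement relative to DMSO controls gave activity, screened at 25 uM, then titrated.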

Assay [5] addresses human Vasopressin 1A Receptor (V1A), AVPR1A (gene 552) (UniProt P37288). The experiment in a line: NVS_GPCR_hV1A: NovaScreen (NVS) G Protein-Coupled Receptor Assay for human Vasopressin 1A Receptor (V1A) (AID 2283284). In a few lines: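 Single-concentration duplicate screen at 25 uM, with concentration-response follow-up (top 50 uM) for actives. The assay measured displacement of a radioligand from human platelet-derived receptor after 1.5 h, detected by filtration and scintillation counting.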

The target of assay [6] is mouse Cholecystokinin, CCK1 Receptor (CCKA), Cckar (gene 12425) (UniProt O08786). The experiment in a line: NVS_GPCR_mCCKAPeripheral: NovaScreen (NVS) G Protein-Coupled Receptor Assay for mouse Cholecystokinin, CCK1 Receptor (CCKA) (AID 2283285). Summed up: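 Chemicals were first screened in duplicate at 25 uM, with those meeting threshold (e.g., 30% inhibition) retested in singleton concentration series to 50 uM maximum. Binding of radioligand to mouse pancreatic membranes was read after 2 h by filtration and scintillation counting.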
Sequence of mouse Cholecystokinin, CCK1 Receptor (CCKA), Cckar (gene 12425) (O08786 whole entry, looked up): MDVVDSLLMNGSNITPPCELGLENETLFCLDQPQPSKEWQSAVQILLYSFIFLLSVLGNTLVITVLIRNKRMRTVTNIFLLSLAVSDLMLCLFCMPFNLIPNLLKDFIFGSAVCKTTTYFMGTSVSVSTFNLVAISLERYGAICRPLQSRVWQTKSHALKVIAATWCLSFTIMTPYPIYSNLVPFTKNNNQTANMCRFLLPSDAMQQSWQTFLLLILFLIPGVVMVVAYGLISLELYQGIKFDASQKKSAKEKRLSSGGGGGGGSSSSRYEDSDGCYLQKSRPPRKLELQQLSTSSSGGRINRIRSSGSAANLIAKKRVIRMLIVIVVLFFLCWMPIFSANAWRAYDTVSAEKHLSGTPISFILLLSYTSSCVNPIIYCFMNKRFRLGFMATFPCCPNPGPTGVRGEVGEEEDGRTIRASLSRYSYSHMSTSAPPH

The subject of assay [7] is rabbit Platelet Activating Factor Receptor (PAF), gene 100354046. The experiment in a line: NVS_GPCR_rabPAF: NovaScreen (NVS) G Protein-Coupled Receptor Assay for rabbit Platelet Activating Factor Receptor (PAF) (AID 2283287). Summed up:
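Rabbit platelet membrane preparation; radioligand displacement read by filter-based scintillation counting 1 h after dosing, loss of signal versus DMSO. Primary screen in duplicate at 25 uM, actives followed up in concentration series.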

For assay [8], the target named is D(1A) dopamine receptor (Homo sapiens) (UniProt P21728). The experiment in a line: NVS_GPCR_hDRD1: NovaScreen (NVS) G Protein-Coupled Receptor Assay for human Dopamine Receptor D1 (DRD1) (AID 2283269). Summed up: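 HEK293-derived receptor preparation; radioligand competitive displacement; 1 h; filtration + scintillation counting. DMSO = negative control/baseline. Primary: 25 uM, duplicate; secondary: concentration–response for actives.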
Sequence of D(1A) dopamine receptor (Homo sapiens) (P21728 whole entry, looked up): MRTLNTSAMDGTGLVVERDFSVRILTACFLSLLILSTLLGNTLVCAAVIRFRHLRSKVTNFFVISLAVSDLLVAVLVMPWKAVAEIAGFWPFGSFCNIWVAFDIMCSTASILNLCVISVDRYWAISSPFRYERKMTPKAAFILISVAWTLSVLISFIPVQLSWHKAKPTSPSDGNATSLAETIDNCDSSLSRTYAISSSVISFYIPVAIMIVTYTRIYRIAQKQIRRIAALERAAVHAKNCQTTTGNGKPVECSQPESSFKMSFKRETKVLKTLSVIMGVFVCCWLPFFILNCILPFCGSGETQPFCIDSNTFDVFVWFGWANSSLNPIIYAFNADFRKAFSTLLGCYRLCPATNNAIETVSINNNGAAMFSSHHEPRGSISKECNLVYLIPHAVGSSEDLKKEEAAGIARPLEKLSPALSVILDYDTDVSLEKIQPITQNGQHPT

Assay [9] addresses Muscarinic acetylcholine receptor M3 (Homo sapiens) (UniProt P20309). The experiment in a line: NVS_GPCR_hM3: NovaScreen (NVS) G Protein-Coupled Receptor Assay for human Muscarinic, M3 Receptor (AID 2283272). Summed up: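 Radioligand displacement binding on human M3 receptor in CHO-derived membranes, 1 h incubation, filter-based scintillation counting. Primary screen in duplicate at 25 uM; actives followed up in concentration series; loss of signal versus DMSO.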

The target of assay [10] is Muscarinic acetylcholine receptor M2 (Homo sapiens) (UniProt P08172). The experiment in a line: NVS_GPCR_hM2: NovaScreen (NVS) G Protein-Coupled Receptor Assay for human Muscarinic, M2 Receptor (AID 2283273). Summed up:
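Radioligand competition binding, cell-free, receptor from CHO; 1 h incubation; scintillation detection. Primary testing at 25 uM in duplicate.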

Assay [11] deals with human Neurotensin Receptor (NTS), NTSR1 (gene 4923) (UniProt P30989). The experiment in a line: NVS_GPCR_hNTS: NovaScreen (NVS) G Protein-Coupled Receptor Assay for human Neurotensin Receptor (NTS) (AID 2283279). In a few lines:
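Compounds competed with a radiolabelled ligand for binding to CHO-derived human neurotensin receptor; bound signal counted after filtration, 1 h. Screened first at a single concentration of 25 uM in duplicate, then concentration series to 50 uM maximum for actives.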

Assay [12] deals with human Orphanin, Opioid Related Nociceptin Receptor 1 (ORL1), OPRL1 (gene 4987) (UniProt P41146). The experiment in a line: NVS_GPCR_hORL1: NovaScreen (NVS) G Protein-Coupled Receptor Assay for human Orphanin, Opioid Related Nociceptin Receptor 1 (ORL1) (AID 2283283). In a few lines:
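Cell-free binding using HEK293-derived receptor protein: radioligand displacement measured by filter scintillation 1 hour after dosing. Primary testing at 25 uM in duplicate, followed by singleton concentration series up to 50 uM; DMSO served as negative control.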

Assay [13] has as its target human Opioid Receptor Delta 1 (Opiate D1), OPRD1 (gene 4985) (UniProt P41143). The experiment in a line: NVS_GPCR_hOpiate_D1: NovaScreen (NVS) G Protein-Coupled Receptor Assay for human Opioid Receptor Delta 1 (Opiate D1) (AID 2283280). Summed up: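 Membrane preparations from CHO cells bearing the human receptor were incubated 1 h with test chemical, and bound radioligand was counted after filtration. Actives from 25 uM duplicate screening were retested in concentration-response.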

For assay [14], the target named is human Muscarinic, M4 Receptor, CHRM4 (gene 1132) (UniProt P08173). The experiment in a line: NVS_GPCR_hM4: NovaScreen (NVS) G Protein-Coupled Receptor Assay for human Muscarinic, M4 Receptor (AID 2283274). In a few lines:
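Filter-based scintillation counting of radioligand bound to CHO-expressed human M4 preparations after 1 h; loss of signal fitted versus DMSO. Initial duplicate testing at 25 uM, concentration-response follow-up for actives.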

In assay [15] the target is human Purinergic Receptor P2Y, P2RY1 (gene 5028) (UniProt P47900). The experiment in a line: NVS_GPCR_hPY2: NovaScreen (NVS) G Protein-Coupled Receptor Assay for human Purinergic Receptor P2Y (AID 2283281). In a few lines:
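Filtration scintillation readout of radioligand displacement on U937 extract, measured 1 h post-dosing. Single 25 uM duplicate screen, then singleton concentration series to 50 uM for chemicals passing threshold; DMSO as baseline.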

Assay [16] has as its target Muscarinic acetylcholine receptor M5 (Homo sapiens) (UniProt P08912). The experiment in a line: NVS_GPCR_hM5: NovaScreen (NVS) G Protein-Coupled Receptor Assay for human Muscarinic, M5 Receptor (AID 2283275). In a few lines: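 Chemicals passing a primary duplicate screen at 25 uM were run as singleton concentration series, maximum 50 uM. Displacement of a specific radioligand from CHO-extracted receptor was read by filter scintillation after 1 h, relative to DMSO.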

The target in assay [17] is Muscarinic acetylcholine receptor M1 (Homo sapiens) (UniProt P11229). The experiment in a line: NVS_GPCR_hM1: NovaScreen (NVS) G Protein-Coupled Receptor Assay for human Muscarinic, M1 Receptor (AID 2283270). In a few lines: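 Actives from a duplicate 25 uM single-point screen were retested in concentration series. Binding measured as displacement of a radioligand from CHO-derived receptor preparation, 1 h incubation, filtration and scintillation counting, analysed as signal loss against DMSO.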

Assay [18] addresses human Neuropeptide Receptor Y1 (NPY1), NPY1R (gene 4886) (UniProt P25929). The experiment in a line: NVS_GPCR_hNPY1: NovaScreen (NVS) G Protein-Coupled Receptor Assay for human Neuropeptide Receptor Y1 (NPY1) (AID 2283276). In a few lines:
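Displacement of specific radioligand from NPY1 receptor of SK-N-MC origin, read by filtration and scintillation after 1 h. Compounds first tested at 25 uM in duplicate, then actives in concentration series; signal loss relative to DMSO.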

In general, AC50 refers to the concentration giving half of the maximal activity seen.

Records with an inconclusive call do not appear. Activity calls are given as the source filed them. Rule for the calls: active = hit-call score of the fitted dose curve at least 0.9, where 1 is the maximum; inconclusive = response in the unintended direction; inactive = score below 0.9.

Sequence of human Opioid Receptor Delta 1 (Opiate D1), OPRD1 (gene 4985) (P41143 whole entry, looked up): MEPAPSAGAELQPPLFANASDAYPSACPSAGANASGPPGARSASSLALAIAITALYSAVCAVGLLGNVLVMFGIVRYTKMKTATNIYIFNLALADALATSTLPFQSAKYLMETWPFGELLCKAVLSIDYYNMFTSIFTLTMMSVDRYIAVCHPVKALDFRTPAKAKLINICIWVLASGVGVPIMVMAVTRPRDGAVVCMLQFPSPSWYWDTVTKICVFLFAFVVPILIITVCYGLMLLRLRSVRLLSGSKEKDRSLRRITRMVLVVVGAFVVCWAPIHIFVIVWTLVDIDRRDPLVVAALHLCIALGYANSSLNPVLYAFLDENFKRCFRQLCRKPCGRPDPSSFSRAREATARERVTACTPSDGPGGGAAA
Sequence of human Neurokinin, NK2 Receptor, TACR2 (gene 6865) (P21452 whole entry, looked up): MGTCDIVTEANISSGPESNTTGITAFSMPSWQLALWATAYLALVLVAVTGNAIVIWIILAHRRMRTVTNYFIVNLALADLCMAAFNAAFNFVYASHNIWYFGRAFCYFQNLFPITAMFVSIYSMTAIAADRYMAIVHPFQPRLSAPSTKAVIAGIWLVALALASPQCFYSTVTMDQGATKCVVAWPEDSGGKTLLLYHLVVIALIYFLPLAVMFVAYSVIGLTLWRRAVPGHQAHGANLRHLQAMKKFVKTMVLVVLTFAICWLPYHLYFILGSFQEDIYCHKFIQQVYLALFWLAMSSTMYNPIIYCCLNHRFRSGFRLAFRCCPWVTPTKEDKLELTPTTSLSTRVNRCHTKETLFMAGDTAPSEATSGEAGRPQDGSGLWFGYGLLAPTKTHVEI
Sequence of human Histamine 1 Receptor (H1), HRH1 (gene 3269) (P35367 whole entry, looked up): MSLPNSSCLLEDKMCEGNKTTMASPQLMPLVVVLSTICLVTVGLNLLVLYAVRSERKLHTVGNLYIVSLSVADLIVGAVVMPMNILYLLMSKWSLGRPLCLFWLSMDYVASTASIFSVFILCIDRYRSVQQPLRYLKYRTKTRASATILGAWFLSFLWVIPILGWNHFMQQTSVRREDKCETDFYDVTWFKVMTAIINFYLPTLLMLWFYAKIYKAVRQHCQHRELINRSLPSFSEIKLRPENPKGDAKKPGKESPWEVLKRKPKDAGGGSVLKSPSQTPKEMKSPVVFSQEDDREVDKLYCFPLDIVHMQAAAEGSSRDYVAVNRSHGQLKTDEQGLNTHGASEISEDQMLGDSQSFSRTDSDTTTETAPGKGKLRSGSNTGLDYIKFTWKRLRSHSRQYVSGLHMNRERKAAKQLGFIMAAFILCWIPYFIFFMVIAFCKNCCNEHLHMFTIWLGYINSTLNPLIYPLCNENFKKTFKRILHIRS
Sequence of human Thromboxane A2 Receptor (TXA2), TBXA2R (gene 6915) (P21731 whole entry, looked up): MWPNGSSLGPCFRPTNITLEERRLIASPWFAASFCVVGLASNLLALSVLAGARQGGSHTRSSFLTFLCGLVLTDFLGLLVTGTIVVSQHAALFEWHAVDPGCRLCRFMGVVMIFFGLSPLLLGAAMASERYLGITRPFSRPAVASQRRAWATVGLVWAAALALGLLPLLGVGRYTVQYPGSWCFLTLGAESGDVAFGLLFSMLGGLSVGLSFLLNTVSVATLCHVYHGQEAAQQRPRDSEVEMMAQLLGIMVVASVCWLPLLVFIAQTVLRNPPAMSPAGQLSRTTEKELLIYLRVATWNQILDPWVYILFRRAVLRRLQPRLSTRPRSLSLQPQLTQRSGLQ
Sequence of Muscarinic acetylcholine receptor M5 (Homo sapiens) (P08912 whole entry, looked up): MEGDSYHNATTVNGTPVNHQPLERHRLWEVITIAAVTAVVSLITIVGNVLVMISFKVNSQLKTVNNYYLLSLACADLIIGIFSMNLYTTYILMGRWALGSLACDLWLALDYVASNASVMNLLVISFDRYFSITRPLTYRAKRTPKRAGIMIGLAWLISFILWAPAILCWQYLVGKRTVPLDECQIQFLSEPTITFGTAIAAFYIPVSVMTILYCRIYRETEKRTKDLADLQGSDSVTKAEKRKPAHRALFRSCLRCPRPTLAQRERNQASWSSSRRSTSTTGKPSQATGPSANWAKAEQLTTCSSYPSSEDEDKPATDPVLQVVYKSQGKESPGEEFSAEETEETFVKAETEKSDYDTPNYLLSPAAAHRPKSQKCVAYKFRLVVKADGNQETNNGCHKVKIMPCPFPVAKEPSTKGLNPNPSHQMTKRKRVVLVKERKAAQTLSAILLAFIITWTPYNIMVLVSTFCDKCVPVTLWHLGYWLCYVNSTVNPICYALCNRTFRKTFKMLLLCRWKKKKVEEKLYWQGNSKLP
Sequence of human Muscarinic, M4 Receptor, CHRM4 (gene 1132) (P08173 whole entry, looked up): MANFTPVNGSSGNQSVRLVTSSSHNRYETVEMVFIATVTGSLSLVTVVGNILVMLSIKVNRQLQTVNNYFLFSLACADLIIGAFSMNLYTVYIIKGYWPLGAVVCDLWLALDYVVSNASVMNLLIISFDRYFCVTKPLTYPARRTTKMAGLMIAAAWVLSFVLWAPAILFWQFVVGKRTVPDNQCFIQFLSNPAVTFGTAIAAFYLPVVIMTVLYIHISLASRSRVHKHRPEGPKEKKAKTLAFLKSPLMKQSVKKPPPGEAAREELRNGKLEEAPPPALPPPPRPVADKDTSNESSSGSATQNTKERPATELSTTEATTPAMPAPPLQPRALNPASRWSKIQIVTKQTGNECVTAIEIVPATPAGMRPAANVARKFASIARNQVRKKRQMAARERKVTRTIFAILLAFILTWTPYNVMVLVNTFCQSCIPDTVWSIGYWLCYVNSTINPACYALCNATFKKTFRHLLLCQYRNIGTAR
Sequence of Muscarinic acetylcholine receptor M2 (Homo sapiens) (P08172 whole entry, looked up): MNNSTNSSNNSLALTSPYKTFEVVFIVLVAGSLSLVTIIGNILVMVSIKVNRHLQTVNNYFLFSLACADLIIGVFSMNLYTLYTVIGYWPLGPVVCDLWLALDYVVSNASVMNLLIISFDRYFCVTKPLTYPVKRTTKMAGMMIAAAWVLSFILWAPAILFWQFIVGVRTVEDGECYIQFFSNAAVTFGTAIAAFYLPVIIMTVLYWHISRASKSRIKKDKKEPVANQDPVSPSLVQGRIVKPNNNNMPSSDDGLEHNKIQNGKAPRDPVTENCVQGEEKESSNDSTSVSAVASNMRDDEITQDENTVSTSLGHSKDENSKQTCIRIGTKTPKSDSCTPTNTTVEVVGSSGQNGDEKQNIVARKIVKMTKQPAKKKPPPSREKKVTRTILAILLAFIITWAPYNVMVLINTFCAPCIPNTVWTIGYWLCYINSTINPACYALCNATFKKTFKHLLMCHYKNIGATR
Sequence of human Vasopressin 1A Receptor (V1A), AVPR1A (gene 552) (P37288 whole entry, looked up): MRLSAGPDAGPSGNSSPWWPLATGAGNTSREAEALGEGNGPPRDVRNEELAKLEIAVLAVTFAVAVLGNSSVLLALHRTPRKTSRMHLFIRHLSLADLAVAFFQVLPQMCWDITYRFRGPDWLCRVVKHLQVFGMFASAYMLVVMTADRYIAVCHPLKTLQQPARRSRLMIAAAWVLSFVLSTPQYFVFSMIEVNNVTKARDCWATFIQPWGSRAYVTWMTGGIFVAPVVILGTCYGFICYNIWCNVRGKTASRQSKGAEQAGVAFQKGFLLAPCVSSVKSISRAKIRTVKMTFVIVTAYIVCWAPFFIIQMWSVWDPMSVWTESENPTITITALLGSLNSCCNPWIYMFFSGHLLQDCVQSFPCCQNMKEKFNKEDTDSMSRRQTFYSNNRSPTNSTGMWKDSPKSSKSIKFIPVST

Regarding `Nc1nc(=S)c2[nH]cnc2[nH]1`, the AC50 in assay [1] is 44.4 µM (active). Further, the outcome in assay [2] was inactive.

Take `CCC(C)N(C)C(=O)c1cc2ccccc2c(-c2ccccc2Cl)n1` (stereo unspecified): the AC50 in assay [3] is 15.9 µM (active); in [1], 15.9 µM (active); in assay [4] it was 1 µM (active); in [6], 10.8 µM (active); in assay [7], 7.29 µM (active). In [5], the call was inactive.

In the case of `O=C(O)c1[nH]n(-c2ccc(S(=O)(=O)O)cc2)c(=O)c1N=Nc1ccc(S(=O)(=O)O)cc1`, the AC50 is 19.2 µM (active) in [8] and 5.69 µM (active) in [2]. Also, the outcome in assay [9] and in assay [10] was inactive.

As to `C/C=C/C=C/C(=O)O`, the result in [11] was inactive.

Regarding `C#CC(O)C(CC)CCCC` (stereo unspecified), the call in assay [12] was inactive.

`O=C1OC(c2ccc(O)cc2)(c2ccc(O)cc2)c2ccccc21`: the AC50 is 4.96 µM (active) in assay [8], 6.64 µM (active) in assay [13] and 0.454 µM (active) in assay [4].

In the case of `NC(=Nc1ccccc1)Nc1ccccc1`, the AC50 is 19.8 µM (active) in [10] and 14.9 µM (active) in assay [14].

With `CC(COCC(C)OC(=O)c1ccccc1)OC(=O)c1ccccc1` (stereo unspecified), the call in assay [15] was inactive.

Turning to `O=C(N[C@@H](c1ccccc1)[C@@H]1CCCCN1)c1cccc(C(F)(F)F)c1Cl`, the call in [3] was inactive. Moreover, the AC50 in assay [8] is 12.1 µM (active); in [16], 25 µM (active); in assay [1], 17.8 µM (active).

In the case of `CN(C)C(=O)NC1(c2ccccc2)CCN(CCC[C@]2(c3ccc(Cl)c(Cl)c3)CCCN(C(=O)c3ccccc3)C2)CC1`, the AC50 is 2.02 µM (active) in [17]; 3.84 µM (active) in assay [9]; 2.41 µM (active) in assay [10]; 3.46 µM (active) in assay [14]; 2.01 µM (active) in assay [16]; 0.164 µM (active) in [1]. Further, the molecule was classed as inactive in [13].

Turning to `Oc1ccc(O)cc1`, the AC50 in [18] was 10.8 µM (active). The outcome in assay [1] and in assay [5] was inactive.

For `CN(C)C(=O)NC1(c2ccccc2)CCN(CC[C@@]2(c3ccc(F)c(F)c3)CN(C(=O)c3ccccc3)CCO2)CC1`, the AC50 in assay [10] is 9.11 µM (active); in [14] it was 16.9 µM (active); in assay [16], 12.8 µM (active); in [1] it was 0.00564 µM (active); in [6], 12.8 µM (active).

Consider `CC(C)(C)c1ccccc1`, for which, in assay [2], the result was inactive.

`Cn1cnc2c1c(=O)[nH]c(=O)n2C`: the result in assay [8], in assay [14], in [13] and in assay [2] was inactive.

Turning to `Cc1cc(SC2=C(O)C[C@@](CCc3ccc(N)cc3)(C(C)C)OC2=O)c(C(C)(C)C)cc1CO`, the call in assay [3], in assay [8], in assay [17], in [14], in assay [16] and in assay [6] was inactive. Besides, the AC50 in assay [4] is 0.881 µM (active).
